Laboratory results taken from the supplement of paper PMC8728848.
About 410 targets per protein were measured; listed, in parts, are those with the strongest signals and a random draw of the rest.

Columns and labels:
Assay in all cases: glycan array binding signal (z-score within array); higher = stronger binding
Conditions in all cases: glycan notation: IUPAC condensed, linker removed
Fuc(a1-2)Gal(b1-3)GlcNAc = target: Fuc(a1-2)Gal(b1-3)GlcNAc
Method in brief: (§1)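 Glycan array data were curated from 3228 arrays in the Consortium for Functional Glycomics database and kept only where the protein sequence was available. Glycan names were converted to IUPAC-condensed notation, and columns mapping to the same glycan were averaged. The binding signal is a within-array Z-score, averaged across arrays of the same protein sequence at different concentrations or buffers and across linkers. Negative Z-scores can be read as non-binding.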

[1] = target: Fuc(a1-2)Gal(b1-3)GlcNAc(b1-2)Man(a1-3)[Fuc(a1-2)Gal(b1-3)GlcNAc(b1-2)Man(a1-6)]Man(b1-4)GlcNAc(b1-4)[Fuc(a1-6)]GlcNAc
Method in brief: as §1

[2] = target: Fuc(a1-2)Gal(b1-4)GlcNAc(b1-2)[Fuc(a1-2)Gal(b1-4)GlcNAc(b1-4)]Man(a1-3)[Fuc(a1-2)Gal(b1-4)GlcNAc(b1-2)Man(a1-6)]Man(b1-4)GlcNAc(b1-4)GlcNAc
Method in brief: as §1

[3] = target: Fuc(a1-2)Gal(b1-4)[Fuc(a1-3)]GlcNAc(b1-2)Man(a1-3)[Fuc(a1-2)Gal(b1-4)[Fuc(a1-3)]GlcNAc(b1-2)Man(a1-6)]Man(b1-4)GlcNAc(b1-4)GlcNAc
Method in brief: as §1

[4] = target: Fuc(a1-2)Gal(b1-4)[Fuc(a1-3)]GlcNAc(b1-3)GalNAc
Method in brief: as §1

[5] = target: Fuc(a1-2)Gal6S(b1-3)GlcNAc
Method in brief: as §1

Fuc(a1-2)[Gal(a1-3)]Gal = target: Fuc(a1-2)[Gal(a1-3)]Gal
Method in brief: as §1

[6] = target: Fuc(a1-2)[GalNAc(a1-3)]Gal(b1-4)GlcNAc
Method in brief: as §1

[7] = target: Fuc(a1-2)[GalNAc(a1-3)]Gal(b1-4)GlcNAc(b1-3)GalNAc
Method in brief: as §1

[8] = target: Fuc(a1-2)[GalNAc(a1-3)]Gal(b1-4)[Fuc(a1-3)]GlcNAc(b1-3)GalNAc
Method in brief: as §1

[9] = target: Gal(a1-3)Gal(b1-3)GlcNAc(b1-2)Man(a1-3)[Gal(a1-3)Gal(b1-3)GlcNAc(b1-2)Man(a1-6)]Man(b1-4)GlcNAc(b1-4)GlcNAc
Method in brief: as §1

[10] = target: Gal(a1-3)Gal(b1-3)[Fuc(a1-4)]GlcNAc(b1-2)Man(a1-3)[Gal(a1-3)Gal(b1-3)[Fuc(a1-4)]GlcNAc(b1-2)Man(a1-6)]Man(b1-4)GlcNAc(b1-4)GlcNAc
Method in brief: as §1

Gal(a1-4)Gal(b1-4)Glc = target: Gal(a1-4)Gal(b1-4)Glc
Method in brief: as §1

Gal(a1-6)Glc = target: Gal(a1-6)Glc
Method in brief: as §1

[11] = target: Gal(b1-3)GlcNAc(a1-6)Gal(b1-4)GlcNAc
Method in brief: as §1

[12] = target: Gal(b1-4)GlcNAc(b1-2)Man(a1-6)Man(b1-4)GlcNAc(b1-4)GlcNAc
Method in brief: as §1

[13] = target: Gal(b1-4)GlcNAc(b1-2)[Gal(b1-4)GlcNAc(b1-4)]Man(a1-3)[GlcNAc(b1-4)][Gal(b1-4)GlcNAc(b1-2)[Gal(b1-4)GlcNAc(b1-6)]Man(a1-6)]Man(b1-4)GlcNAc(b1-4)GlcNAc
Method in brief: as §1

[14] = target: Gal(b1-4)GlcNAc(b1-2)[Gal(b1-4)GlcNAc(b1-6)]Man(a1-6)[Gal(b1-4)GlcNAc(b1-2)Man(a1-3)]Man(b1-4)GlcNAc(b1-4)[Fuc(a1-6)]GlcNAc
Method in brief: as §1

Gal3S(b1-3)GlcNAc = target: Gal3S(b1-3)GlcNAc
Method in brief: as §1

GalNAc(b1-3)GalNAc = target: GalNAc(b1-3)GalNAc
Method in brief: as §1

GalNAc4S6S(b1-4)GlcNAc = target: GalNAc4S6S(b1-4)GlcNAc
Method in brief: as §1

[15] = target: GlcNAc(a1-4)Gal(b1-4)GlcNAc(b1-3)Gal(b1-4)Glc
Method in brief: as §1

[16] = target: GlcNAc(a1-4)Gal(b1-4)GlcNAc(b1-3)Gal(b1-4)GlcNAc(b1-3)Gal(b1-4)GlcNAc
Method in brief: as §1

[17] = target: GlcNAc(a1-4)Gal(b1-4)GlcNAc(b1-3)Gal(b1-4)[Fuc(a1-3)]GlcNAc(b1-3)Gal(b1-4)[Fuc(a1-3)]GlcNAc
Method in brief: as §1

GlcNAc(b1-3)Man = target: GlcNAc(b1-3)Man
Method in brief: as §1

[18] = target: GlcNAc(b1-3)[GlcNAc(b1-6)]GalNAc
Method in brief: as §1

[19] = target: Man(a1-2)Man(a1-3)[Man(a1-2)Man(a1-6)]Man(a1-6)[Man(a1-2)Man(a1-2)Man(a1-3)]Man(b1-4)GlcNAc(b1-4)GlcNAc
Method in brief: as §1

Man(a1-3)[Man(a1-6)]Man = target: Man(a1-3)[Man(a1-6)]Man
Method in brief: as §1

[20] = target: Man(a1-3)[Man(a1-6)]Man(a1-6)[Man(a1-3)]Man
Method in brief: as §1

[21] = target: Neu5Ac(a2-3)Gal(b1-3)[Fuc(a1-4)]GlcNAc
Method in brief: as §1

B1: ArathEULS3 (Arabidopsis thaliana), Q945P1 (protein)
chain: MEHHHQHHRHHQRDDGEDDRQSFGVPPPHVDAPPQPHGLYQSQPHFDPYAPTPQAPAPYRSETQFEPHAPPPYRSEPYFETPAPPPSFGHVSHVGHQSPNESYPPEHHRYGGYQQPSNSLLESHGDHSGVTHVAHHSSNQPQSSSGVYHKPDENRLPDNLAGLAGRATVKVYSKAEPNYNLTIRDGKVILAPADPSDEAQHWYKDEKYSTKVKDADGHPCFALVNKATGEAMKHSVGATHPVHLIRYVPDKLDESVLWTESKDFGDGYRTIRMVNNTRLNVDAYHGDSKSGGVRDGTTIVLWDWNKGDNQLWKIFPFILEQKLISEEDLNSAVDHHHHHH
Fuc(a1-2)Gal(b1-3)GlcNAc
  glycan array binding signal (z-score): -0.25
[1]
  glycan array binding signal (z-score): 0.265
[2]
  glycan array binding signal (z-score): 0.36
[3]
  glycan array binding signal (z-score): 1.64
[4]
  glycan array binding signal (z-score): 11.8
[5]
  glycan array binding signal (z-score): -0.322
Fuc(a1-2)[Gal(a1-3)]Gal
  glycan array binding signal (z-score): -0.303
[6]
  glycan array binding signal (z-score): -0.305
[7]
  glycan array binding signal (z-score): -0.012
[8]
  glycan array binding signal (z-score): 7.35
[9]
  glycan array binding signal (z-score): 4.38
[10]
  glycan array binding signal (z-score): 0.898
Gal(a1-4)Gal(b1-4)Glc
  glycan array binding signal (z-score): -0.332
Gal(a1-6)Glc
  glycan array binding signal (z-score): -0.342
[11]
  glycan array binding signal (z-score): -0.235
[12]
  glycan array binding signal (z-score): 2.12
[13]
  glycan array binding signal (z-score): 5.54
[14]
  glycan array binding signal (z-score): -0.026
Gal3S(b1-3)GlcNAc
  glycan array binding signal (z-score): -0.279
GalNAc(b1-3)GalNAc
  glycan array binding signal (z-score): 0.511
GalNAc4S6S(b1-4)GlcNAc
  glycan array binding signal (z-score): -0.105
[15]
  glycan array binding signal (z-score): -0.112
[16]
  glycan array binding signal (z-score): -0.273
[17]
  glycan array binding signal (z-score): 3.11
GlcNAc(b1-3)Man
  glycan array binding signal (z-score): -0.164
[18]
  glycan array binding signal (z-score): -0.203
[19]
  glycan array binding signal (z-score): -0.229
Man(a1-3)[Man(a1-6)]Man
  glycan array binding signal (z-score): -0.26
[20]
  glycan array binding signal (z-score): -0.266
[21]
  glycan array binding signal (z-score): -0.211
